CHX counter: counter-screen for Shiga toxin inhibitors: cycloheximide protein synthesis inhibition. 12% of 300,000 active. cell reporter, cycloheximide protein synthesis inhibition counterscreen. max response, %; in the data active = max response mostly above about 13%, no sharp cut-off; inactive = mostly below about 14%; also: read at 38.3 µM for the half of the compounds with a filed dose; 0% is about no effect
Lassa entry inh: Lassa virus entry inhibition; Potency, µM (titrated, usually from 37.9 µM), for inactives: top-dose activity change, negative = inhibition, actives largely listed as inhibitors; Lassa virus pseudotype entry inhibition, cell reporter; 1.2% of 300,000 active; AID 540256; calls by dose curve; tested in HEK293 cells; also: potency is read from the fitted curve at half-maximal effect; % is scaled to controls: 0 for no effect and ±100 for the full control effect; nearly all actives have a fitted effect of over 50% in size
HCV inhibitor: inhibitors of hepatitis C virus infection. Huh7.5.1 HCVcc-Cre infection, luciferase reporter, 44 h. Potency, µM (doses to about 41.8 µM), for the others: at the highest dose activity change, negative = inhibition, usual class: inhibitors. 3.4% of 340,000 active; active = well fitted inhibition curve with a large enough effect; inconclusive = small, poorly fitted or top-dose-only effect, or another doubt; inactive = no such curve, though single readings can be large or run the other way; also: potency is read from the fitted curve at half-maximal effect; % is scaled to controls: 0 for no effect and ±100 for the full control effect
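Infectious HCV cell culture screen: compound-treated cells (1,000/well, pre-plated 4 h) are infected with HCVcc-Cre at roughly 0.5 moi and grown 44 h. Infection is quantified by luciferase signal after 15 min substrate incubation at room temperature.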
Shiga inhibitor: blocks Shiga toxin action in Vero cells | Vero cells, Shiga toxin protein synthesis inhibition reporter | inhibition, % at 38.7 µM | 9.2% of 290,000 active | AID 2315; in the data active = inhibition mostly above about 28%, no sharp cut-off; inactive = mostly below about 43%; also: 0% is about no effect
FMDV antiviral: antivirals against foot and mouth disease virus | 1.2% of 410,000 active | AID 1159524 | Potency, µM (titrated, usually from 57.9 µM), inactives show top-dose activity change, negative = inhibition, most hits filed as inhibitors | FMDV antiviral cell-based qHTS; calls by dose curve; tested in HEK293T cells; also: read-out not given here; potency is read from the fitted curve at half-maximal effect; % is scaled to controls: 0 for no effect and ±100 for the full control effect; nearly all actives have a fitted effect of over 45% in size
MARV entry inh: inhibitors of Marburg virus binding or cell entry; Marburg virus pseudotyped entry inhibition, cell reporter; Potency, µM (doses to about 37.8 µM), without a hit: at the highest dose activity change, negative = inhibition, usual class: inhibitors; 1.8% of 300,000 active; AID 540276; calls by dose curve; tested in HEK293 cells; also: potency is read from the fitted curve at half-maximal effect; % is scaled to controls: 0 for no effect and ±100 for the full control effect
Starred values were filed as active, the others as inactive; ? = inconclusive; . = no result shown; + = active, no number; [ ] = another dose, or the depositor's remark. An excerpt weighted towards active compounds, which were near 13% of everything screened.

SMILES	CHX counter	Lassa entry inh	HCV inhibitor	Shiga inhibitor	FMDV antiviral	MARV entry inh
COC(=O)c1sccc1NC(=O)c1ccc(OC)c([N+](=O)[O-])c1	-1.4	5.3%	-23.3%	-2.5	-13.0%	-14.9%
O=Cc1nccc2ccccc12	.	-1.5%[46.1 µM]	27.5%	.	-16.8%	-5.2%
O=C(Cn1nc(C(=O)O)c2ccccc2c1=O)c1c[nH]c2ccccc12	9.4*	6.6%	-29.9%	34.7*	18.1%	-2.1%
Cc1ccn2c(CNC(C)c3cn(C)nc3C)c(C(=O)N3CCCCCC3)nc2c1 (stereo unspecified)	-2.3	-3.4%	15.1%	7.4	-10.1%	?
COc1ccccc1S(=O)(=O)Cc1ccc(C(=O)N2CCN(c3cc(Cl)ccc3C)CC2)o1	.	?	.	.	?	-5.2%[46.1 µM]
O=C(Nc1cccc(F)c1)N1CCC(c2ccccc2)CC1	41.4*	.	-9.1%	73.7*	45.5%	.
Cc1ccc(NC(=O)CN2C(=O)NC(C)(c3ccc(Cl)cc3)C2=O)cc1 (stereo unspecified)	-4.8	?	-13.5%	19.5	-13.9%	-2.6%[46.1 µM]
Cc1ccc(C(=O)C(C)Sc2nnc(N)s2)cc1 (stereo unspecified)	15.3*	10.5%	7.4%	25.3	-2.2%	29.0%
Cc1cccc(Oc2ccccc2N)c1	-2.7	-2.6%	-4.3%	-23.4	20.2%	-1.8%
O=c1oc2cc(O)ccc2cc1-c1ccccc1	38.1*	.	-7.5%	53.7*	0.0%	.
Cc1cc2oc(=O)sc2cc1NS(=O)(=O)c1ccccc1	-5.0	11.2µM*	-13.2%	-11.6	5.6%	-0.7%[46.1 µM]
Cc1cc(C(=O)COC(=O)C2CCN(C(=O)c3ccc(Cl)cc3)CC2)c(C)n1CC1CCCO1 (stereo unspecified)	66.1*	-18.6%	-2.0%	99.9*	-0.4%	10.0%[46.1 µM]
CCOC(=O)c1cnc(SC2CC(=O)N(c3ccccc3)C2=O)nc1N (stereo unspecified)	-1.4	-1.1%	7.7%	-16.7	3.4%	13.3%[46.1 µM]
O=c1oc2c(-c3ccc([N+](=O)[O-])cc3)cc(O)cc2s1	14.8*	?	2.1%	6.2	-15.5%	-14.4%[46.1 µM]
Cc1cc(-c2nnc(CCC(=O)N3CCN(Cc4cccc(F)c4)CC3)o2)c(C)o1	19.0*	?	11.8%	42.3*	8.2%	19.7%[46.1 µM]
Cc1cc2oc(=O)cc(CN3CCCC3)c2cc1Cl	.	.	.	.	-1.8%	.
CCCCN(CC)CCCNC(=O)c1csc2c1CCCCC2	0.8	-25.1%	35.5µM*	28.2	?	?
CCc1ccc(OCc2nc(-c3ccccn3)no2)c(Br)c1	29.0*	?	?	23.8	.	?
COc1ccccc1N(CC(=O)NC1CCCC1)C(=O)c1cnn(C(C)C)c1	28.3*	14.9%	6.4%	56.2*	-10.3%	-17.7%
O=c1c(-c2ccccc2)nc2cnc(N3CCNCC3)nc2n1C1CC1	.	.	.	.	-13.2%	.
Cc1ccc(S(=O)(=O)CCC(=O)N2CCN(c3ccc([N+](=O)[O-])cc3)CC2)cc1	14.5	.	12.6µM*	4.7	?	.
COC(=O)C1CCN(C(=O)CCCOc2ccccc2)CC1	20.4*	-26.1%	13.2%	42.5*	-20.1%	3.0%
Cc1ccccc1OCCn1c(=S)[nH]c2c(N)ncnc21	-2.1	.	18.3%	1.3	73.9%	.
CC(C)c1ccc(NC(=O)CN2C(=O)COc3ccc(S(=O)(=O)N4CCCCC4)cc32)cc1	.	-0.9%[46.1 µM]	.	.	24.2%	.
Cc1ccccc1NC(=O)CSc1ccncc1	13.9*	0.1%	-5.2%	26.0	4.9%	?
SMILES	CHX counter	Lassa entry inh	HCV inhibitor	Shiga inhibitor	FMDV antiviral	MARV entry inh
O=C(C(=O)N1CCCCC1)c1c(-c2ccccc2)[nH]c2ccccc12	-1.0	-17.0%[46.1 µM]	-29.6%	-14.7	11.1%	-6.1%[46.1 µM]
C/C=C(\CS(=O)(=O)c1ccccc1)S(=O)(=O)c1ccccc1	14.5*	-5.3%	?	44.1*	-10.0%	-29.6%
CCn1cc(CNCc2ccc(OCC(O)CN(C)Cc3ccccc3)cc2)cn1 (stereo unspecified)	-1.6	-29.7%	10µM*	-13.5	-14.4%	?
Cc1ccsc1/C=N/Nc1nc(=O)[nH]nc1C	34.1*	18.3µM*	?	111.8*	7.4%	?
COc1cccc(CNC(=O)[C@@H]2CCCN2C(=O)[C@H]2CCCCN2C(=O)c2ccccc2)c1	.	.	.	.	-22.4%	.
COc1ccc(C(=O)Nc2nccs2)cc1OC	27.6*	16.9%	?	115.8	50.5%	9.3%
COc1cccc(NC(=O)CCSc2ccc3ccccc3n2)c1	15.4*	-10.0%	11.2%	16.6	39.2%	-5.4%
N#CC12COC3(CCCCC3C1(C#N)C#N)OC2=N (stereo unspecified)	-2.3	1.5%	-11.0%	-10.2	28.2µM*	?
CCOc1ccccc1NC(=O)c1cc(C(=O)c2cc(OC)ccc2O)coc1=N	-2.4	-17.0%	-22.5%	24.5	-3.1%	-5.9%
C/C(=N\NC(=O)c1ccoc1C)c1ccccc1	44.1*	3.4%	2.4%	63.6*	50.7%	?
COc1ccc(NC(=O)CN(C)CC(=O)Nc2ccc3c(c2)CCC3)cc1	-0.8	-25.3%[46.1 µM]	-10.3%	-7.2	4.3%	?
COc1ccc(C(=S)N2CCOCC2)cc1OC(=O)c1ccccc1	-0.5	-0.6%[46.1 µM]	6.3%	53.5	0.0%	2.9%[46.1 µM]
O=C(CCc1nc(-c2ccccc2F)no1)Nc1ccc(Oc2ccccc2)cc1	4.7	?	?	-4.8	?	-12.5%[46.1 µM]
CCCN(CC1CCCO1)C(=O)c1cc(COc2cccc(OC)c2)on1 (stereo unspecified)	14.5*	24.1%	-16.0%	26.3	19.5%	21.1%
O=C(COC(=O)c1cccc(C(F)(F)F)c1)NCc1ccc(Cl)cc1	-4.9	0.3%	14.6%	-4.2	-2.9%	17.1%
COc1ccc(-c2nnc(SCC(=O)N3CCCC(C)C3)o2)c(OC)c1 (stereo unspecified)	-1.4	0.0%	-2.1%	21.6	.	-3.2%
COc1ccc(-c2nnc(SCCOc3cccc(C)c3)n2N)cc1	1.5	?	5.3%	-4.5	-13.0%	5.7%
CC1(C)N=C(SCc2ccc(Cl)cc2)c2ccccc2N1	.	12.6%[46.1 µM]	.	.	0.0%	.
CCOC(=O)c1sc(NC(=O)CCc2ccccc2)nc1C	-0.5	.	?	-4.2	-5.3%	.
O=C(c1ccc2c(=O)n3c(nc2c1)CCCCC3)N1CCN(c2ccccc2)CC1	-0.2	-13.4%	22.6%	-8.7	-12.5%	0.8%[46.1 µM]
COc1ccc(OCC(=O)Nc2cc(-c3nn(C)c(=O)c4ccccc34)ccc2OC)cc1	9.1	?	8.91µM*	-5.9	?	4.11µM*
Cc1ccc(N=c2ssnc2Cl)cc1	26.4*	?	10.2%	32.8	-17.2%	-23.6%
CCC(=O)Nc1cccc(NC(=S)NC(=O)c2ccc(C)cc2)c1	46.0*	.	?	101.6*	29.2%	.
O=C(/C=C/c1ccc[nH]1)c1ccc(F)cc1	31.9*	.	-7.1%	72.1*	28.4%	.
NC(=O)c1cc(S(=O)(=O)N2CCN(c3cccc(C(F)(F)F)c3)CC2)cs1	.	-15.0%[46.1 µM]	.	.	-26.4%	.
